Compound activity deposited in PubChem by University of Kansas High Throughput Screening Laboratory.
mHTT-CaM PPI inh: disrupts binding of mutant huntingtin to calmodulin; P42858; 190,000 compounds, 3.6% hits; AlphaScreen His-mHTT/GST-CaM binding, luminescence; inhibition, % at 15 µM
Pf apPOL inh: Pf-apPOL DNA polymerase inhibition. Recombinant Pf-apPOL, molecular beacon fluorescence, 1.5 h. inhibition, % at 10 µM. 210,000 compounds, 0.25% hits
A number is an active result. Only some compounds are listed: those with a hit (about 3.6% of all), similar ones and a draw of the others. Rule as the data show it: active = inhibition above about 50%; inactive = the rest.

What do the screens show for `COc1ccc(CNC(=O)CCc2cn(C)c3ccccc23)c(OC)c1`?
mHTT-CaM PPI inh: inactive; Pf apPOL inh: inactive

What do the screens show for `Cc1oc(-c2ccccc2)nc1CCC(=O)c1ccc(CC2SC(=O)NC2=O)cc1` (configuration not stated)?
Pf apPOL inh: inactive

Results for COc1ccc(CCC(C)NCc2ccccc2OC)cc1 (configuration not stated) ?
mHTT-CaM PPI inh: inactive; Pf apPOL inh: inactive

How did Cc1ccc(CC(=O)N2CCCC2c2nc(-c3cccc(Cl)c3)no2)cc1 (configuration not stated) do in these assays?
mHTT-CaM PPI inh: 60.6; Pf apPOL inh: inactive

What do the screens show for `Cc1cccnc1NC(c1ccc([N+](=O)[O-])cc1)c1ccc2cccnc2c1O` (configuration not stated)?
mHTT-CaM PPI inh: 100; Pf apPOL inh: inactive

Results for COc1nn(C)cc1C(=O)N1CCC(c2nnc(-c3ccco3)o2)CC1 ?
mHTT-CaM PPI inh: inactive; Pf apPOL inh: inactive

How did Cc1nc(-c2cccc(C(=O)N(C)C)c2)no1 do in these assays?
mHTT-CaM PPI inh: inactive; Pf apPOL inh: inactive

How did CC(C)C(=O)N1CCN(c2cc(Oc3ccc(F)cc3F)ncn2)CC1 do in these assays?
mHTT-CaM PPI inh: inactive; Pf apPOL inh: inactive

Results for COc1ccc(S(=O)(=O)N=C2C=C(Nc3ccccc3)C(=O)c3ccccc32)cc1 ?
mHTT-CaM PPI inh: 88; Pf apPOL inh: inactive

Results for COc1ccc(OC)c(CN2CCc3nc(N4CCN(c5ccccn5)CC4)ncc3C2)c1 ?
mHTT-CaM PPI inh: 50; Pf apPOL inh: inactive

How did O=C(Nc1c2c(nn1-c1cccc(Cl)c1)CSC2)c1c(F)cccc1F do in these assays?
mHTT-CaM PPI inh: inactive; Pf apPOL inh: inactive

What do the screens show for `Cc1ccccc1C1CN(C(=O)c2ccc(Cl)cc2)CC1C(=O)NCC1CC1` (configuration not stated)?
mHTT-CaM PPI inh: inactive; Pf apPOL inh: inactive

What do the screens show for `COc1ccc(C2/C=C\CN(CC3CCCCC3)[C@@H](Cc3ccccc3)C(=O)N2Cc2ccc(F)cc2)cc1` (some centres not stated)?
mHTT-CaM PPI inh: inactive; Pf apPOL inh: inactive

What do the screens show for `CCC(CC)C(=O)NCCc1cccc(Cl)c1`?
mHTT-CaM PPI inh: inactive; Pf apPOL inh: inactive

Results for CS(=O)(=O)N1CCN(c2ccc([N+](=O)[O-])c(NCc3ccc(Cl)cc3)c2)CC1 ?
mHTT-CaM PPI inh: 56.4; Pf apPOL inh: inactive

How did O=C1Nc2ccc(Br)cc2/C1=C/c1ccc(Cl)cc1Cl do in these assays?
mHTT-CaM PPI inh: 52.0; Pf apPOL inh: inactive

How did COc1ccccc1C(=O)N1CCC2(CC1)NC(=O)N(Cc1ccc(C)cc1)C2=O do in these assays?
mHTT-CaM PPI inh: inactive; Pf apPOL inh: inactive

What do the screens show for `O=C1C(Nc2cccc(I)c2)=C(N2CCCCC2)C(=O)c2ccccc21`?
mHTT-CaM PPI inh: 92; Pf apPOL inh: inactive

Results for Cn1cc(CN2CCC(C(=O)NCCN3CCCCC3)CC2)c2cc(Cl)ccc21 ?
mHTT-CaM PPI inh: inactive; Pf apPOL inh: inactive

Results for COc1cc(O)c(C(CC(=O)N2CCCC2)c2ccc(N(C)C)cc2)c(OC)c1 (configuration not stated) ?
mHTT-CaM PPI inh: inactive; Pf apPOL inh: inactive

What do the screens show for `COc1ccc(C2CC(=O)C3=C(C2)Nc2ccccc2NC3c2ccc(Cl)c([N+](=O)[O-])c2)cc1` (configuration not stated)?
mHTT-CaM PPI inh: 52; Pf apPOL inh: inactive

What do the screens show for `COc1ccc(C2=N/C(=C\c3ccccc3[N+](=O)[O-])C(=O)O2)c(Cl)c1`?
mHTT-CaM PPI inh: inactive; Pf apPOL inh: 77

What do the screens show for `O=C(NCCc1c[nH]c2ccccc12)c1csc(NS(=O)(=O)c2cccs2)n1`?
mHTT-CaM PPI inh: inactive; Pf apPOL inh: inactive

How did CC(=Nc1ccncc1)C1=C(O)CC(C)(C)CC1=O do in these assays?
mHTT-CaM PPI inh: inactive; Pf apPOL inh: inactive

How did CS(=O)(=O)c1ccc2nc(NC(=O)COc3ccc(Cl)cc3)sc2c1 do in these assays?
mHTT-CaM PPI inh: inactive; Pf apPOL inh: inactive

What do the screens show for `NS(=O)(=O)c1ccc2c(c1)C1C=CCC1C(c1ccc(Br)cc1)N2` (configuration not stated)?
mHTT-CaM PPI inh: 83.8; Pf apPOL inh: inactive

How did CCn1cc(NC(=O)NCCc2c[nH]c3ccccc23)c2ccccc21 do in these assays?
mHTT-CaM PPI inh: 72.2; Pf apPOL inh: inactive

Results for Cc1cc(C)c(S(=O)(=O)N=C2C=CC(=O)C=C2)c(C)c1 ?
mHTT-CaM PPI inh: inactive; Pf apPOL inh: inactive

Results for CC(C)Cn1c(=O)c2c(ncn2C(C)C)n(-c2ccccc2Cl)c1=O ?
mHTT-CaM PPI inh: inactive; Pf apPOL inh: inactive
